This is an account of results in PubChem BioAssay.

Structures are written as SMILES. “And” between values parts separate entries of the source, which are not always exact repeats. Identical values can stand only once. The source made the active and inactive calls. No stated cut-off is given here; in the data, active means plate-normalised HSF1 focus index below about 0.46; inactive means the rest.

The first assay can be described thus: sensitizers of A549 cells to miR-34 induction, primary screen, imaging, A549 dox-inducible miR-34, nuclei and caspase counts (AID 1347080). The note with it: A549 miR-34 inducible, Hoechst nuclei count, 48 h; measured here: total cells with miR-34 induction; stronger effect = lower value.
Consider `Cc1cc(Nc2cc(CN3CCOCC3)c3nc(C)c(Cc4ccc(Cl)cc4F)n3n2)n[nH]1`, for which the cell count came out at 1440.

Take `CC1(C)CNc2cc(NC(=O)c3cccnc3NCc3ccncc3)ccc21`: the cell count came out at 7470.

On to `O=C(Nc1ccccc1-c1cn2c(CN3CCNCC3)csc2n1)c1cnc2ccccc2n1`, for which the cell count stood at 6250.

On to `N#Cc1c(NC(=O)c2cccc3ccccc23)sc2c1CCCC2`, for which the cell count was 1320.

Take `COc1cccc2cc(-c3nc(C4CCC(C(=O)O)CC4)n4ncnc(N)c34)[nH]c12` (configuration not stated): the cell count was determined as 3250.

On to `COc1ccc2c(c1)CC[C@@H]1[C@@H]2CC[C@]2(C)[C@@H](NCCCCCCN3C(=O)C=CC3=O)CC[C@@H]12`, for which the cell count is 5880 and 5430.

In the case of `CC(C)c1cc(C(C)C)c(CC(=O)NS(=O)(=O)Oc2c(C(C)C)cccc2C(C)C)c(C(C)C)c1`, the cell count was found to be 5000.

As to `CC1(C)CCC2=C(O1)c1ccccc1C(=O)C2=O`, the cell count is 1260 and 1140 and 1760.

Regarding `Nc1nc(Nc2ccc(S(N)(=O)=O)cc2)nn1C(=O)c1c(F)cccc1F`, the cell count was 1400.

For the compound `Cc1ccc(F)c(NC(=O)Nc2ccc(-c3cccc4[nH]nc(N)c34)cc2)c1`, the cell count stood at 2590.

For the compound `Cc1ncc(-c2ccnc(Nc3ccc(S(C)(=O)=O)cc3)n2)n1C(C)C`, the cell count was 1780.

As for `N#CCNC(=O)c1ccc(-c2ccnc(Nc3ccc(N4CCOCC4)cc3)n2)cc1`, the cell count is 1150.

`COC(=O)c1ccc2c(C(=Nc3ccc(N(C)C(=O)CN4CCN(C)CC4)cc3)c3ccccc3)c(O)[nH]c2c1`: the cell count was determined as 5790.

For `COc1cc2nccc(Oc3ccc(NC(=O)Nc4cc(C)on4)c(Cl)c3)c2cc1OC`, the cell count amounted to 2720.

Staying with this assay, now noted: A549 miR-34 inducible, Hoechst nuclei count, 48 h; measured here: total cells without miR-34 induction.
For the compound `Cc1cc(Nc2cc(CN3CCOCC3)c3nc(C)c(Cc4ccc(Cl)cc4F)n3n2)n[nH]1`, the cell count amounted to 982.

With `CC1(C)CNc2cc(NC(=O)c3cccnc3NCc3ccncc3)ccc21`, the cell count was determined as 7630.

Turning to `O=C(Nc1ccccc1-c1cn2c(CN3CCNCC3)csc2n1)c1cnc2ccccc2n1`, the cell count stood at 6890.

On to `N#Cc1c(NC(=O)c2cccc3ccccc23)sc2c1CCCC2`, for which the cell count stood at 1290.

For `COc1cccc2cc(-c3nc(C4CCC(C(=O)O)CC4)n4ncnc(N)c34)[nH]c12` (configuration not stated), the cell count was found to be 3360.

Take `COc1ccc2c(c1)CC[C@@H]1[C@@H]2CC[C@]2(C)[C@@H](NCCCCCCN3C(=O)C=CC3=O)CC[C@@H]12`: the cell count is 6300 and 5860.

For the compound `CC(C)c1cc(C(C)C)c(CC(=O)NS(=O)(=O)Oc2c(C(C)C)cccc2C(C)C)c(C(C)C)c1`, the cell count was 5220.

As to `CC1(C)CCC2=C(O1)c1ccccc1C(=O)C2=O`, the cell count is 1190 and 1130 and 1740.

For the compound `Nc1nc(Nc2ccc(S(N)(=O)=O)cc2)nn1C(=O)c1c(F)cccc1F`, the cell count amounted to 1580.

`Cc1ccc(F)c(NC(=O)Nc2ccc(-c3cccc4[nH]nc(N)c34)cc2)c1`: the cell count amounted to 2860.

In the case of `Cc1ncc(-c2ccnc(Nc3ccc(S(C)(=O)=O)cc3)n2)n1C(C)C`, the cell count amounted to 1790.

Consider `N#CCNC(=O)c1ccc(-c2ccnc(Nc3ccc(N4CCOCC4)cc3)n2)cc1`, for which the cell count came to 1230.

Turning to `COC(=O)c1ccc2c(C(=Nc3ccc(N(C)C(=O)CN4CCN(C)CC4)cc3)c3ccccc3)c(O)[nH]c2c1`, the cell count is 6370.

For the compound `COc1cc2nccc(Oc3ccc(NC(=O)Nc4cc(C)on4)c(Cl)c3)c2cc1OC`, the cell count stood at 2010.

Another assay in a line: modifiers of HSF1 nuclear foci, imaging, Selleck Cancer Library (AID 1347162). The note with it: human cells, at 10 µM; SSMD: measured here: HSF1 foci SSMD mean; cell count: measured here: cell number; plate-normalised HSF1 focus index: stronger effect = lower value.
On to `C#CCN(C)CC1=Cc2ccccc2Oc2ccccc21`, for which the plate-normalised HSF1 focus index was 1.15 (inactive), the SSMD amounted to 2.55 and the cell count is 6620.

For the compound `CC1(C)CNc2cc(NC(=O)c3cccnc3NCc3ccncc3)ccc21`, the plate-normalised HSF1 focus index is 1.16 (inactive), the cell count amounted to 7450 and the SSMD was 2.51.

Take `O=C(Nc1ccccc1-c1cn2c(CN3CCNCC3)csc2n1)c1cnc2ccccc2n1`: the plate-normalised HSF1 focus index was 0.795 (inactive), the SSMD was -4.31 and the cell count was determined as 6160.

Regarding `Cc1cnc(NC(=O)Nc2cc(Br)c(C)cc2OC[C@@H]2CNCCO2)cn1`, the cell count is 6470, the plate-normalised HSF1 focus index is 1.16 (inactive) and the SSMD was determined as 3.14.

For `CCOc1cc(/C=C2/C(=O)N(c3ccccc3)N=C2C)cc(Cl)c1OCC(=O)OC`, the cell count came out at 6670, the plate-normalised HSF1 focus index was 1.07 (inactive) and the SSMD was found to be 1.24.

Take `COc1ccc(-c2ccc3c(N4CCOC[C@@H]4C)nc(N4CCOC[C@@H]4C)nc3n2)cc1CO`: the plate-normalised HSF1 focus index is 0.995 (inactive), the SSMD was -0.138 and the cell count came to 7120.

`Nc1nc(Nc2ccc(S(N)(=O)=O)cc2)nn1C(=O)c1c(F)cccc1F`: the SSMD was -0.763, the plate-normalised HSF1 focus index is 0.961 (inactive) and the cell count came to 6780.

Turning to `Cc1ccc(F)c(NC(=O)Nc2ccc(-c3cccc4[nH]nc(N)c34)cc2)c1`, the cell count is 6540, the plate-normalised HSF1 focus index was 1.21 (inactive) and the SSMD was 4.01.

`COc1ccc(-c2ccc3c(N4CCOCC4)nc(N4C[C@@H](C)O[C@@H](C)C4)nc3n2)cc1CO`: the SSMD was -1.75, the plate-normalised HSF1 focus index was 0.909 (inactive) and the cell count is 6570.

On to `CCOc1cc2ncc(C#N)c(Nc3ccc(OCc4ccccn4)c(Cl)c3)c2cc1NC(=O)/C=C/CN(C)C`, for which the plate-normalised HSF1 focus index was 0.928 (inactive), the SSMD is -1.15 and the cell count is 7340.

With `N#CCNC(=O)c1ccc(-c2ccnc(Nc3ccc(N4CCOCC4)cc3)n2)cc1`, the SSMD was -3.51, the plate-normalised HSF1 focus index is 0.876 (inactive) and the cell count stood at 7330.

`COC(=O)c1ccc2c(C(=Nc3ccc(N(C)C(=O)CN4CCN(C)CC4)cc3)c3ccccc3)c(O)[nH]c2c1`: the SSMD was determined as 2.23, the cell count was 7520 and the plate-normalised HSF1 focus index was 1.08 (inactive).

As for `COc1cc2nccc(Oc3ccc(NC(=O)Nc4cc(C)on4)c(Cl)c3)c2cc1OC`, the SSMD worked out at 3.28, the plate-normalised HSF1 focus index is 1.19 (inactive) and the cell count turned out to be 7170.
